# “And” between values parts separate entries of the source, which are not always exact repeats. Equal entries are not always repeated. Hit rate of the full screen: of about 340,000 compounds, about 2,300 (0.68%) were called active. Cut-off read from the data, not from the text of the source: active = growth rescue above about 28% (passing the limit was not always enough); inconclusive = no clear call, values can overlap the other calls. The entries come from a sample that favours actives as a whole.
# Test: rescue of yeast from PfHsp40 toxicity, primary screen, S. cerevisiae, ATP luminescence (AID 504582);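 note: yeast W303a lacking pdr1 and pdr3 grown in galactose medium; growth measured after three days at 30 °C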
# Details: S. cerevisiae expressing PfHsp40, growth rescue, at 12.5 µM, active compounds read high
row,SMILES,growth rescue
1,Cc1c(NS(=O)(=O)c2cc(C(=O)NCCc3ccc(F)cc3)cc(Cl)c2Cl)c(=O)n(-c2ccccc2)n1C,-0.709% (inactive)
2,COCCCNS(=O)(=O)c1cccc(S(=O)(=O)c2cccc(S(=O)(=O)NCCCOC)c2)c1,-1.18% (inactive)
3,Cc1ccc(CNC(=O)CC2Sc3ccccc3NC2=O)cc1 (configuration not stated),0.304% (inactive)
4,O=C(O)CN1c2cccc3cccc(c23)S1(=O)=O,0.021% (inactive)
5,COCCN1C(=O)C(=O)/C(=C(/O)c2ccc(S(=O)(=O)N3CCOCC3)cc2)C1c1ccc(O)c(OC)c1 (configuration not stated),-0.794% (inactive)
6,Cc1c(NC(=O)C(C)Oc2cccc(Cl)c2)c(=O)n(-c2ccccc2)n1C (configuration not stated),0.003% (inactive)
7,O=C(NC1=CC(=O)c2ccccc2C1=O)c1ccccc1,300% (active)
8,Cc1cccnc1NC(=O)Cn1c(=O)oc2ccccc21,0.888% (inactive)
9,CN(C)Cc1c(O)ccc2c(=O)c(-c3ccccc3Cl)coc12,-1.86% (inactive)
10,O=C(NCCC1=CCCCC1)c1ccc(Cl)c([N+](=O)[O-])c1,34.2% (active)
11,COc1ccc(NC(=O)N2CCCC(c3nc(-c4ccc(F)cc4)no3)C2)cc1 (configuration not stated),0.883% (inactive)
12,O=C(CSc1nc(C2CC2)nc2ccccc12)Nc1ccc2c(c1)OCCO2,0.157% (inactive)
13,CCOC(=O)c1csc(CCNC(=O)c2oc3c(Cl)cc(C)cc3c2C)n1,-0.607% (inactive)
14,Cc1ccccc1C(=O)Nc1ccccc1NC(=O)c1ccccc1C,-1.3% (inactive)
15,CCCc1nnc(NC(=O)CCC(=O)NC2CC2)s1,0.339% (inactive)
16,Cc1ccc2nc(C)c3c(c2c1)N(c1ccccc1)CC3,-0.127% (inactive)
17,COc1ccc(NC(=O)COC(=O)c2ccncc2)c(OC)c1,-0.471% (inactive)
18,Nc1cc(N)nc(SCc2ccc(Cl)cc2)n1,0.722% (inactive)
19,Cn1c(=O)n(C)c2cc(CNc3ccc(N4CCOCC4)c(C(=O)O)c3)ccc21,-0.489% (inactive)
20,Cc1ccc(N2C(=O)C3N=NN(CC(=O)N4N=C(c5cccc6ccccc56)CC4c4ccccc4)C3C2=O)cc1 (configuration not stated),-1.11% (inactive)
21,CNC(=S)N1CCC(NC(=O)C(Cc2ccc(F)cc2)NC(C)=O)CC1 (configuration not stated),-1.81% (inactive)
22,COc1ccc2c(c1)C=CC1(O2)N(CCO)c2ccccc2C1(C)C (configuration not stated),-0.159% (inactive)
23,Cc1ccc2c(c1)N(C(=O)CCC(=O)NCc1cccnc1)CCO2,-1.04% (inactive)

row,SMILES,growth rescue
1,Oc1ccc(Br)cc1/C=N/Nc1ccccn1,246% (active)
2,CN(C)C=NC(=O)c1cccn1-c1ncc(C(F)(F)F)cc1Cl,-0.737% (inactive)
3,CSc1nccc(NC(=O)c2ccc(C(C)(C)C)cc2)n1,733% (active)
4,CCN(CC)C(=O)C1CCC(C)(C(=O)O)C1(C)C (configuration not stated),1.46% (inactive)
5,Cc1cccc(NC(=O)Nc2cccc(Oc3c(F)c(F)c(F)c(F)c3F)c2)c1,-0.315% (inactive)
6,O=C1Nc2cc(Cl)c(Cl)cc2N(O)N1c1cc(Cl)cc(Cl)c1,7.24% (inactive)
7,O=C(OCC(=O)c1c[nH]c2ccccc12)c1cccc(O)c1,-0.5% (inactive)
8,Cc1onc(-c2ccccc2)c1C(=O)Nc1ccccc1C#N,-0.716% (inactive) and 0.99% (inactive)
9,CCN([C@H](CO)C(C)C)S(=O)(=O)c1ccccc1Br,-0.487% (inactive)
10,CCCS(=O)(=O)N1CCN=C1SCc1cccc(F)c1,0.879% (inactive)
11,CCOC(=O)c1sc(NC(=O)c2sc(C)nc2C)nc1C,-1.17% (inactive)
12,O=C(O)c1c(NC(=O)N2CCCC2)sc2c1CCCC2,232% (active)
13,O=C1c2ccccc2C2=Nc3ccccc3SC(c3ccccc3F)C12 (configuration not stated),152% (active)
14,CCCC(NC(=O)c1ccco1)c1nc2ccccc2[nH]1 (configuration not stated),-0.136% (inactive)
15,COC(=O)Cc1ccc(NC(=S)NCc2ccco2)cc1,-0.043% (inactive)
16,COc1ccc(C(=O)NC(=S)NNC(=O)c2c(-c3ccccc3)noc2C)cc1,42.1% (active)
17,COc1ccc(-n2cnc3cc(C(=O)NC4CCCC4)ccc32)cc1,3.16% (inactive)
18,CC1=CC(C)(C)N(C(=O)CSc2nccn2C)c2cc(C)ccc21,-0.0285% (inactive)
19,CCOc1ccc(NS(=O)(=O)c2ccc(C)c(C(N)=O)c2)cc1,-1.27% (inactive)
20,CC(C)c1ccc(Nc2nnc(SCC(=O)c3nnc(-c4ccccc4)o3)s2)cc1,200% (active)
21,Cc1ccc(-c2nn(-c3ccccc3)cc2C(=O)NC2CCC(O)CC2)cc1 (configuration not stated),-0.972% (inactive)
22,Cc1ccc(/C=N/NC(=O)C2=NNC(c3ccccc3)(c3ccccc3)C2)c(O)c1,-0.682% (inactive)
23,CCCC(C(=O)n1nc(C)cc1C)C(NS(=O)(=O)c1ccc(C)cc1)c1ccccc1 (configuration not stated),5.61% (inactive)

row,SMILES,growth rescue
1,Cc1ccccc1OCC(=O)Nc1ccc(N2CCN(C(=O)C(C)C)CC2)c(Cl)c1,48.8% (active)
2,CCC(C(=O)NCCC(C)C)N(Cc1ccccc1Cl)C(=O)c1snc(C(N)=O)c1N (configuration not stated),0.982% (inactive)
3,Cc1cc(N=Nc2ccc3ccccc3c2)ccc1O,91.3% (active)
4,COC(=O)c1cc2occc2n1Cc1nc(-c2ccccc2C)oc1C,1.43% (inactive)
5,Nc1cc(N)nc(SCC(=O)Nc2cccc(S(=O)(=O)N3CCCCC3)c2)n1,0.009% (inactive)
6,CN(C)CC1Oc2ccccc2OC1(O)c1ccccc1 (configuration not stated),472% (active)
7,CC(=NCc1ccco1)c1c(C(F)(F)F)[nH]n(-c2nc3ccccc3s2)c1=O,-0.486% (inactive)
8,COc1ccccc1C(=O)NN1C(=O)C2C3C=CC(O3)C2C1=O (configuration not stated),0.742% (inactive)
9,O=C1CC(=O)Nc2cc(S(=O)(=O)N3CCN(c4cccc(C(F)(F)F)c4)CC3)ccc2N1,-1.27% (inactive)
10,COc1ccc(NS(=O)(=O)c2cc(NC(=O)c3ccc(S(=O)(=O)N(C)C)cc3)ccc2N2CCOCC2)cc1,0.23% (inactive)
11,COc1cnc(-c2ccccn2)nc1Oc1ccc(C(C)(C)C)cc1,162% (active)
12,CN(C)CC(O)COc1ccc(C(C)(C)c2ccc(OCC(O)CN(C)C)cc2)cc1 (configuration not stated),26.9% (active)
13,CC12CCC(=O)N1C(C(=O)NCCN1C(=O)S/C(=C\c3ccccc3F)C1=O)CS2 (configuration not stated),-1.34% (inactive)
14,CCCCOC(=O)c1ccc(N2C(=O)CC(N3CCN(C/C=C/c4ccccc4)CC3)C2=O)cc1 (configuration not stated),0.282% (inactive)
15,Cc1ccc(Cc2cncc(O)c2)cc1S(=O)(=O)O,-2.67% (inactive)
16,O=C(CN(c1ccc2c(c1)OCCO2)S(=O)(=O)c1ccccc1)Nc1ccc2c(c1)OCO2,0.974% (inactive)
17,C#CCOCCOCCOCCNc1nc(N2CCN(C(=O)CCCCCCCCCCNC(=O)[C@H]([C@@H](C)CC)n3cc(CCCCN=C(N)N)nn3)CC2)nc(N2CCN(C(=O)CCCCCCCCCCNC(=O)[C@H](CO)n3cc(CCCSC)nn3)CC2)n1,29.5% (active)
18,Cc1ccccc1NCC(=O)N/N=C\c1ccc([N+](=O)[O-])s1,406% (active)
19,O=C(N/N=C\c1ccc(Br)cc1)c1ccc(Cn2cccn2)o1,0.111% (inactive)
20,Cc1nc(C(=O)N2CCCC(C(=O)c3ccc(Cl)cc3)C2)cs1 (configuration not stated),-0.97% (inactive)
21,CCOc1ccc(NC(=O)N2CC=C(n3c(=O)[nH]c4ccccc43)CC2)cc1,-0.78% (inactive)
22,CCOC(=O)c1ccccc1NC(=O)COC(=O)CCC(=O)N1CCOCC1,-0.942% (inactive)
23,CC(=O)/C(=N\Nc1ccc(Cl)cc1Cl)Sc1cccc2cccnc12,67.7% (active)

row,SMILES,growth rescue
1,CC(Sc1nnc(-c2cccs2)n1C1CC1)C(=O)NCC1CCCO1 (configuration not stated),-0.606% (inactive)
2,COCc1c(N)c(C)nc(Cl)c1C#N,51% (active)
3,CC(=O)N1N=C(c2ccncc2)OC1(Cc1ccccc1)Cc1ccccc1,-0.493% (inactive)
4,COc1ccccc1/C=N/N1CCN(Cc2ccccc2Cl)CC1,-1.43% (inactive)
5,COc1cc2c(cc1OC)C(C)N(S(=O)(=O)c1cnc(Cl)c(Cl)c1)CC2 (configuration not stated),1.43% (inactive)
6,Cc1cc(C)cc(OCC(=O)NNC(=O)c2cc3ccccc3oc2=O)c1,-1.97% (inactive)
7,COC(=O)c1nc(NC(=O)c2ccccc2)n[nH]1,-0.423% (inactive)
8,COc1cc(C)cc(CN2CCC(Cc3ccccc3)CC2)c1O,0.509% (inactive)
9,O=C(NCCCN1CCOCC1)c1cc(-c2cccc(O)c2)on1,44.1% (active)
10,COc1ccc(C(=O)Nc2ccccc2C(=O)N/N=C/c2ccc(O)c(OC)c2)cc1,40.9% (active)
11,CC(=O)OCc1cc(=O)n(C)c(=O)n1C,-0.117% (inactive)
12,CCCCCN1CC(O)=C(c2ccccc2)C1=N,1.8% (inactive)
13,O=C(NC(=S)Nc1cccc(-c2ccc(CO)o2)c1)c1cccs1,5.49% (inactive)
14,Cc1cc(NC(=O)CSCc2nc(-c3cccc(Cl)c3)oc2C)no1,-0.561% (inactive)
15,COC(=O)C1(C)NC(c2ccccc2OC)C2C(=O)N(c3ccccc3)C(=O)C21 (configuration not stated),-1.44% (inactive)
16,Cc1ccc(SC(=O)COc2ccc(C)c(C)c2)cc1,-0.169% (inactive)
17,CC(=O)c1cc(NC(=O)c2ccccc2)c(=O)oc1/C=C/N(C)C,1.15% (inactive)
18,CCN(CC)CCCNC(=O)CCn1nc(-c2ccc(Cl)cc2)ccc1=O,-0.666% (inactive)
19,COc1ccc(OCC(O)CNCCNc2nccc(C(F)(F)F)n2)cc1 (configuration not stated),62.4% (active)
20,CC(C)NC(=O)N1CCN(c2ccncc2S(=O)(=O)N2CCCCC2)CC1,-0.643% (inactive)
21,Cc1ccccc1CSCCNC(=O)c1ccc(Cl)c(S(=O)(=O)N2CCOCC2)c1,1.98% (inactive)
22,CCOc1ccc(-c2ccc(SCC(=O)N3CCOCC3)nn2)cc1,-0.865% (inactive)
23,O=C(O)C1=C[C@H](c2cccs2)C[C@H](OCCCCO)O1,-1.21% (inactive)
